The source made the active and inactive calls. A call without a number means that no potency is given here. The call rests on the fitted dose curve; in most records, active means well fitted activation curve with a large enough effect in the repeat runs; inconclusive means weak or mixed curves; inactive means flat fitted curve, though single readings scatter.

Sequence of KiSS-1 receptor (Homo sapiens) (Q969F8 whole entry, looked up): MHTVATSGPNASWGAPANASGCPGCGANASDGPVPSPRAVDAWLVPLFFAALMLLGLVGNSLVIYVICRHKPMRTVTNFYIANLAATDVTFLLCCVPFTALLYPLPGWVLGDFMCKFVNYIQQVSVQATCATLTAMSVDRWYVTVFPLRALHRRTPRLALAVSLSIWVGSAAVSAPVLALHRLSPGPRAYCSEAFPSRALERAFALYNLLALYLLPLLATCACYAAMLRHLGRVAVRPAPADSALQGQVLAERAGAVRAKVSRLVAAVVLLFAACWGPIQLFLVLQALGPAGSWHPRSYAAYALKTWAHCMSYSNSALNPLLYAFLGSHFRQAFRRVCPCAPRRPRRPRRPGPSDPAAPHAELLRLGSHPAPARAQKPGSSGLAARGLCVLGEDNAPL

This test has as its target KiSS-1 receptor (Homo sapiens) (UniProt Q969F8). The test is described as follows: Human kisspeptin (KISS1R) small molecule agonists, calcium flux assay in KISS1R-HEK293 cells (AID 1920064). The settings on record: KISS1R-HEK293, calcium flux fluorescence, agonist; series mostly up to 76.8 µM. From the text: National Center for Advancing Translational Sciences [NCATS]
Division of Preclinical Innovation [DPI]
U.S. Environmental Protection Agency [EPA]
National Institutes of Environmental Health Sciences [NIEHS]
National Toxicology Program [NTP]
U.S. Food and Drug Administration [FDA]
Kisspeptin and its receptor KISS1R play key roles in mammalian reproduction due to their involvement in the onset of puberty and control of the hypothalamic-pituitary-gonadal axis such as regulates GnRH release from the hypothalamus. The kisspeptin/KISS1R system also plays a direct role in peripheral organs (including the ovary, testis, uterus, and placenta) and is implicated in reproductive diseases such as miscarriage and polycystic ovary syndrome (PCOS). Abnormal KISS1R activity is associated with abnormal puberty, infertility, endometriosis, and hormone-dependent tumors. The KISS1 receptor (KISS1R, also called GPR54), a G-protein-coupled receptor (GPCR), acts (through phospholipase C) to increase intracellular inositol trisphosphate and then release intracellular calcium stores. Cell-based KISS1R-HEK293 assay is using HEK293 cells that have been genetically engineered to express the human KISS1R, which activity can be measured by calcium signaling. A compound/drug can activate (agonist) KISS1R that can be monitored by levels of intracellular calcium.
KISS1R-HEK293 cells developed by Codex Corp contain human KISS1R gene, which was stably integrated into HEK 293 cells. The compound activation can be detected by fluorescence intensity via calcium flux assay. This cell line has been used to screen the Tox21 10K compound library to identify agonists of KISS1R.
KISS1R-Hek293 cells were dispensed at 1500 cells/4uL/well in 1536-well black wall/clear bottom plates using a multidrop dispenser. After the assay plates were incubated at a 37 C/5% CO2 incubator for 18 hours, 4 microL of Calcium Dye Solution was added to each well. The plates were incubated at 37 C for 1 hour. And then 23 nL of compounds dissolved in DMSO, positive controls, or DMSO only was transferred to the assay plate by a pin tool station. The fluorescence intensity in the plates was measured using FDSS 7000EX kinetic plate reader with a filter set of Ex/Em=480/540 for 3 min at 1 sec intervals. Each test compound was measured at 15 concentrations and in triplicates.
Take `NC(=O)c1cnccn1`: the Potency entry is “inactive”.
For the compound `COC(=O)CCCCC(=O)OC`, the Potency entry is “inactive”.
With `O=C1CCCCCCCCCCC1` the entry was “inactive”; with `O=C1CCCCCN1`, “inactive”; with `C=C[C@@]1(C)CC(=O)[C@]2(O)[C@@]3(C)[C@@H](O)CCC(C)(C)[C@@H]3[C@H](O)[C@H](OC(C)=O)[C@@]2(C)O1`, “inactive”.
On to `O=C(O)CCCCCCCC(=O)O`, for which the Potency result is “inactive”.
Take `N=C(N)c1ccc(OCCCCCOc2ccc(C(=N)N)cc2)cc1`: the Potency entry was “inactive”.
`CC(=O)[C@H]1CC[C@H]2[C@@H]3CC=C4C[C@@H](O)CC[C@]4(C)[C@H]3CC[C@]12C`: the Potency result was “inactive”.
Regarding `CCCCCCCCCCCCCCCCCC(=O)OCC(O)CO` (stereo not given), the Potency result was “inactive”.
Consider `Cc1cn([C@H]2C[C@H](N=[N+]=[N-])[C@@H](CO)O2)c(=O)[nH]c1=O`, for which the Potency entry was “inactive”.
With `CCCCCCCCCC` the entry was “inactive”; with `C=CCc1ccc(O)c(OC)c1`, “inactive”.
Regarding `CCCCCC/C=C/CCCCCCCC(=O)O`, the Potency result is “inactive”.
As for `CC(C)C(=O)Nc1ccc([N+](=O)[O-])c(C(F)(F)F)c1`, the Potency result was “inactive”.
With `O=C(Cl)c1cccc(C(=O)Cl)c1` the entry was “inactive”; with `CC(C)[N+](C)(CCOC(=O)C1c2ccccc2Oc2ccccc21)C(C)C`, “inactive”; with `Cc1cccc2n[nH]nc12`, “inactive”.
Consider `Cc1cn([C@H]2C=C[C@@H](CO)O2)c(=O)[nH]c1=O`, for which the Potency entry is “inactive”.
With `CC(C)Cc1ccccc1` the entry was “inactive”; with `COc1cc(O)c(C(=O)c2ccccc2)cc1S(=O)(=O)O`, “inactive”; with `COc1ccc([N+](=O)[O-])cc1N`, “inactive”.
`OC[C@@H](O)[C@@H](O[C@@H]1O[C@H](CO)[C@H](O)[C@H](O)[C@H]1O)[C@H](O)[C@@H](O)CO`: the Potency entry is “inactive”.
Take `Cc1ccc(S(=O)(=O)O)cc1C`: the Potency entry was “inactive”.
`Cc1ccc2c(n1)Oc1ccc(C(C)C(=O)OCC(=O)N(C)C)cc1C2` (stereo not given): the Potency result is “inactive”.
With `O=C(O)Cn1c(=O)n(Cc2ccc(Br)cc2F)c(=O)c2ccc(Cl)cc21` the entry was “inactive”; with `CCCCCCO`, “inactive”; with `CC1(C)OC(=O)NC1=O`, “inactive”.
With `Cc1ccc(C)c(O)c1C` the entry was “inactive”.
With `CC(=O)Nc1c(I)c(NC(C)=O)c(I)c(C(=O)O)c1I` the entry was “inactive”.
On to `CC(C)(CO)CO`, for which the Potency result is “inactive”.
With `O=C(O)CN(CC(=O)O)CC(=O)O` the entry was “inactive”; with `Cc1ccc(C)c(O)c1`, “inactive”; with `CCCCCCCCCCCC[N+](C)(C)C`, “inactive”.
With `NC(=O)N/N=C/c1ccc([N+](=O)[O-])o1` the entry was “inactive”; with `CCOc1ccc(NC(C)=O)cc1`, “inactive”.
With `CC(CCl)OP(=O)(OC(C)CCl)OC(C)CCl` (stereo not given) the entry was “inactive”; with `CC1=CC2C3CC(C=C3C)C2C1` (stereo not given), “inactive”; with `CC(=O)C(C)C`, “inactive”.
As for `CC1=C(/C=C/C(C)=C/C=C/C(C)=C/CO)C(C)(C)CCC1`, the Potency result is “inactive”.
As for `COCCOCCOC`, the Potency result is “inactive”.
